The values that follow come from PubChem BioAssay.

The nature of test [1]: HepG2 liver cancer cell viability effects, profiling panel, resazurin fluorescence, 24 h, PK04 Diversity Set (AID 1172). Note: test concentration not given here. Conditions: higher = more signal.
Test [2] is described as follows: basal S. cerevisiae growth modulation, no modifier, primary screen, OD600, strain BY4716, 24 h, basal condition (AID 1173). The conditions noted are these: OD600, 24 h, higher = more signal, called active from +8 up or from −8 down.
Test [3] can be described thus: MM1S myeloma cell viability, profiling panel, resazurin fluorescence, basal, 24 h, PK04 Diversity Set (AID 1174).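 Note: MM1S multiple myeloma cell line; test concentration not given here.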 The conditions noted are these: higher = more signal, called active from +8 up or from −8 down. Background: The colour change of resazurin is a common sign of viable cells or microbes.
Test [4] has as its target Dihydroorotate dehydrogenase (quinone), mitochondrial (Plasmodium falciparum (isolate 3D7)) (UniProt Q08210). Kind of test: PfDHODH enzyme inhibitors, primary screen, biochemical, C-terminal His tag, absorbance 600 nm (AID 1175).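 Note: recombinant parasite enzyme with a five histidine tag at its C terminus; test concentration not given here.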 The conditions noted are these: DCIP absorbance 600 nm, higher = more signal, called active from +8 up or from −8 down.
The nature of test [5]: P. aeruginosa biofilm formation inhibitors, primary screen, strain PAO1, LB-PBS medium, absorbance 600 nm (AID 1176). Note: test concentration not given here. Conditions: P. aeruginosa PAO1 growth/biofilm, A600, 12 h; higher = more signal.
Test [6] is described as follows: S. cerevisiae RM11-1a growth modifiers, primary screen, strain RM11-1a, OD600, basal, 24 h (AID 1177).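 Note: cultures grown under basal conditions with no added stressor; test concentration not given here.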 Conditions: OD600, 24 h, higher = more signal, called active from +8 up or from −8 down.
A short description of test [7]: E. coli acrAB mutant growth effects, primary screen, E. coli filamentation inducers, strain DRC39, OD650, 24 h (AID 1178).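 Note: growth measured as culture turbidity by optical density at 650 nm; test concentration not given here.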 The conditions noted are these: higher = more signal, called active from +8 up or from −8 down.
A short description of test [8]: E. coli acrAB mutant growth effects, primary screen, E. coli filamentation inducers, strain DRC39, OD650, 48 h (AID 1179).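 Note: screen aims at cell division blockers that make cells filament.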 Conditions: E. coli DRC39 delta-acrAB growth, higher = more signal, called active from +8 up or from −8 down.
The nature of test [9]: RPMI8226 myeloma cell viability, profiling panel, resazurin fluorescence, basal, 24 h, PK04 Diversity Set (AID 1180).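 Note: RPMI8826 multiple myeloma cell line at 5000 cells per well; test concentration not given here.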 Conditions: higher = more signal.
The target in test [10] is E3 ubiquitin-protein ligase XIAP (Homo sapiens) (UniProt P98170). Kind of test: XIAP binders, primary screen, biophysical, small-molecule microarray, fluorescence 635 nm (AID 1181).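 Note: score merges 667 nm emission and signal to noise over triplicate slides.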 Conditions: small-molecule microarray binding, higher = more signal.

Activity calls are given as the source filed them. Unless noted, the rule behind the calls is not given here.

E3 ubiquitin-protein ligase XIAP (Homo sapiens), sequence (P98170 whole entry, looked up): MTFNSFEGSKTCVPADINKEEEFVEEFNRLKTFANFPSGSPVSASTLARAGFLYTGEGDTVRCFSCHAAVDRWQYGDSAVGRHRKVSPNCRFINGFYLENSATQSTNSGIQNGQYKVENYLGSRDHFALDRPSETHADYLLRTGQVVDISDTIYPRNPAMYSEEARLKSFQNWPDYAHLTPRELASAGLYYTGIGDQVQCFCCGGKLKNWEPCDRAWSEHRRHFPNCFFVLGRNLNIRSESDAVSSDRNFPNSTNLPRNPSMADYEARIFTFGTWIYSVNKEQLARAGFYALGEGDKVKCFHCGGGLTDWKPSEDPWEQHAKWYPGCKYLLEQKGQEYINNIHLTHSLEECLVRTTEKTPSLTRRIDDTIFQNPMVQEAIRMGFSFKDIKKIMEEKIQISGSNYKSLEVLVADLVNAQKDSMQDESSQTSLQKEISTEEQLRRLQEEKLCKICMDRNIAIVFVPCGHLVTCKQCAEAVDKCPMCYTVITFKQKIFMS
Dihydroorotate dehydrogenase (quinone), mitochondrial (Plasmodium falciparum (isolate 3D7)), sequence (Q08210 whole entry, looked up): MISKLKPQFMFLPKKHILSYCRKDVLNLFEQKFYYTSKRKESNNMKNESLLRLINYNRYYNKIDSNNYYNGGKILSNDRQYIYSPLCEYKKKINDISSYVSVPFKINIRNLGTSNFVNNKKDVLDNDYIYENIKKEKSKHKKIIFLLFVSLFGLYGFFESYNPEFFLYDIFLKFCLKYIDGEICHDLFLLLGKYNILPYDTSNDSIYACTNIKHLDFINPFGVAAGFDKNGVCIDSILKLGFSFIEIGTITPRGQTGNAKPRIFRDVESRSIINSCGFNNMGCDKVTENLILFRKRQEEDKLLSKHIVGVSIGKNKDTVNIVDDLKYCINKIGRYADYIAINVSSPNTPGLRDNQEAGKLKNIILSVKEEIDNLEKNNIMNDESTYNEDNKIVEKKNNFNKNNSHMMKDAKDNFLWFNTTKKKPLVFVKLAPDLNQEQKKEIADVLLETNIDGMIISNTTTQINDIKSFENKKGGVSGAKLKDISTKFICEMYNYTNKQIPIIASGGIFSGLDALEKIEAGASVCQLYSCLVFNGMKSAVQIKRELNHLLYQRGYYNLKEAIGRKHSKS

Turning to `O=C1[C@H]2[C@H]3[C@H](O)[C@H](O)CC(=NO[C@@H]4O[C@H](CO)[C@@H](O)[C@H](O)[C@H]4O)[C@@H]3CC[C@H]2C(=O)N1c1ccc(F)cc1F`, the z-score is 0.662 in [1]; -0.767 (inactive) in test [2]; 0.412 (inactive) in test [3]; -0.118 (inactive) in [5]; -0.815 (inactive) in test [6]; 0.789 (inactive) in test [7]. Moreover, the values for the z-score in [8] and in test [9] were 0.391 (inactive) and 0.741, respectively. Also, the results for the composite z-score in [4] and in test [10] were -1.39 (inactive) and -0.313, respectively.

`C[C@H](c1ccccc1)N1C(=O)[C@H]2[C@H]3[C@H](O)[C@H](O)CC(=O)[C@@H]3CC[C@H]2C1=O`: the z-score in test [1] is -0.353; in [2], 0.205 (inactive); in [3] it was -0.486 (inactive); in test [5], 0.544 (inactive); in [6] it was -0.897 (inactive); in test [7] it was -0.159 (inactive). Also, the z-score was -0.0569 (inactive) in [8] and -0.523 in [9]. Besides, the figures for the composite z-score in [4] and in [10] were -0.303 (inactive) and -0.0826, respectively.

Regarding `CCCC[C@@H](O)C1=C(C)C[C@H]2C(=O)N(Cc3ccccc3)C(=O)[C@H]2[C@H]1CO`, the z-score was -0.31 in test [1]; -3.87 (inactive) in test [2]; -0.327 (inactive) in test [3]; 0.27 (inactive) in test [5]; 0.161 (inactive) in test [6]; 0.11 (inactive) in test [7]. Further, the z-score in test [8] is 0.183 (inactive); in test [9] it was -0.287. The figures for the composite z-score in test [4] and in test [10] were -2.65 (inactive) and -0.0911, respectively.

With `O=C1O[C@@H](c2ccccc2)[C@@H](c2ccccc2)N2[C@@H](c3ccc(OCCO)cc3)[C@]3(C(=O)Nc4ccc(C#CCCO)cc43)[C@@H](C(=O)N3CCCCCCC3)[C@H]12`, the z-score in test [1] is 0.0125; in test [2], -0.355 (inactive); in [3], 0.605 (inactive); in test [5], 1.72 (inactive); in [6], 1.17 (inactive); in [7] it was -0.515 (inactive). In addition, the z-score was 0.543 (inactive) in test [8] and 1.55 in [9]. Also, the composite z-score in test [4] is 0.221 (inactive); in test [10], 0.733.

For `O=C1[C@H]2[C@H]3[C@H](O)[C@H](O)CC(=NO[C@@H]4O[C@H](CO)[C@@H](O)[C@H](O)[C@H]4O)[C@H]3CC[C@H]2C(=O)N1Cc1ccccc1`, the z-score in [1] is 0.835; in [2], -0.816 (inactive); in test [3] it was -0.183 (inactive); in test [5], -0.0728 (inactive); in test [6] it was -1.1 (inactive); in [7], -0.395 (inactive). Also, the z-score in [8] was 0.355 (inactive); in test [9], 0.797. Besides, the composite z-score in test [4] was -0.592 (inactive); in [10], 0.0153.

With `N#Cc1ccc(NN2C(C(O)c3cc(C(F)(F)F)cc(C(F)(F)F)c3)C=CC3C(=O)N(c4ccccc4)C(=O)C32)cc1` (stereo not given), the z-score in test [1] is -1.75; in test [2], -0.102 (inactive); in test [3], -0.758 (inactive); in [5], 1.14 (inactive); in test [6] it was -0.0165 (inactive); in test [7], -1.55 (inactive). Moreover, the z-score in test [8] is -0.56 (inactive); in test [9] it was -0.409. Further, the composite z-score is 0.678 (inactive) in test [4] and 0.0239 in [10].

Take `CC(=O)OC[C@H]1O[C@H](CCON=C(C)CCN2CCc3nc(-c4ccccc4)c(-c4ccccc4)cc3C2)C=C[C@@H]1OC(C)=O`: the z-score in test [1] was 0.0962; in test [2], -0.0567 (inactive); in test [3], -0.91 (inactive); in test [5], 0.441 (inactive); in test [6] it was -0.64 (inactive); in [7] it was 0.304 (inactive). The z-score is -0.545 (inactive) in test [8] and 0.28 in test [9]. In addition, the composite z-score in [4] was -0.439 (inactive); in [10], 0.275.

With `CCN1C(=O)[C@H]2[C@H]3[C@H](O)[C@H](O)CC(=NOCc4ccccc4)[C@H]3CC[C@H]2C1=O`, the z-score in test [1] was -0.322; in [2] it was -0.0753 (inactive); in test [3] it was -0.344 (inactive); in test [5], 0.164 (inactive); in [6], -0.889 (inactive); in test [7], 0.114 (inactive). The z-score in test [8] was 0.293 (inactive); in test [9] it was -0.855. Further, the composite z-score was -0.422 (inactive) in test [4] and 0.0785 in test [10].

As for `COc1ccc(COC(=O)NN=C2C[C@@H](O)[C@@H](O)[C@@H]3[C@@H]4C(=O)N(c5ccc(F)cc5F)C(=O)[C@@H]4CC[C@@H]23)cc1`, the z-score in [1] was 0.631; in test [2] it was 0.64 (inactive); in [3] it was 0.527 (inactive); in [5] it was -0.176 (inactive); in test [6] it was 0.968 (inactive); in test [7] it was 0.583 (inactive). For the same compound, the z-score in [8] was 0.644 (inactive); in test [9], 0.635. The composite z-score is 0.0922 (inactive) in test [4] and -0.173 in test [10].

For `CO[C@@H]1COC(=O)CCC[C@@H](C)[C@H](OC)COC(=O)CCC[C@H]1C`, the z-score in test [1] is 0.733; in test [2] it was 1.47 (inactive); in test [3], 0.367 (inactive); in test [5], -0.667 (inactive); in test [6] it was 1.6 (inactive); in test [7], 0.265 (inactive). The z-score was -0.65 (inactive) in [8] and 0.276 in test [9]. The composite z-score in test [4] is -0.0732 (inactive); in test [10] it was -0.256.

Turning to `O[C@@H](Cc1ccccc1)[C@H]1C2C=CCCC(c3ccccc3)=C2CN1Cc1cccc(Cl)c1` (stereo not given in full), the z-score in test [1] was 0.689; in test [2], -3.75 (inactive); in test [3] it was -0.146 (inactive); in [5] it was 1.56 (inactive); in test [6] it was -0.53 (inactive); in test [7] it was 3.04 (inactive). Besides, the z-score is 1.85 (inactive) in test [8] and -0.0337 in [9]. Moreover, the composite z-score in [4] was 0.426 (inactive); in test [10] it was 0.25.

With `CCCCCN1CC=CC23O[C@@H]4C=CCOC(=O)[C@@H]4[C@H]2C(=O)N(C(CO)C(C)C)[C@@H]3C1=O` (stereo not given in full), the z-score in [1] is 0.862; in test [2], 1.02 (inactive); in [3], 0.111 (inactive); in [5] it was 0.0126 (inactive); in test [6], 0.89 (inactive); in test [7], -0.128 (inactive). Also, the z-score in test [8] is -0.301 (inactive); in test [9], -0.0045. Also, the composite z-score in test [4] is 0.204 (inactive); in [10], 0.266.

With `COC(=O)CC1OC1[C@H](C)[C@@H](OC)C(C)C` (stereo not given in full), the z-score in test [1] was -0.863; in test [2], -4.59 (inactive); in [3] it was -1.91 (inactive); in [5], 0.699 (inactive); in test [6] it was 0.748 (inactive); in test [7], 0.487 (inactive). Besides, the z-score is 0.293 (inactive) in test [8] and -1.43 in test [9]. For the same compound, the values for the composite z-score in test [4] and in [10] were -3.39 (inactive) and -0.313, respectively.
